From PubChem BioAssay (NCI)
Compounds without any hit were thinned out: in the full panel of roughly 83,000, 20% have a hit.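 Method: cells in 96-well plates; compound added at one concentration; 48 h incubation; percent growth measured; values under 10 scored active.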 Activity calls are given as the source filed them.

Key:
Experiment in all cases: NCI-60 one-dose screen, 48 h (100 = growth as untreated, 0 = no growth, -100 = all killed)
Conditions in all cases: 10 µM unless noted
HCT-15 colon = system: HCT-15 colon
HT29 colon = system: HT29 colon
SNB-75 CNS = system: SNB-75 CNS
SNB-19 CNS = system: SNB-19 CNS
U251 CNS = system: U251 CNS
PC-3 prostate = system: PC-3 prostate
SK-MEL-5 melanoma = system: SK-MEL-5 melanoma
UACC-62 melanoma = system: UACC-62 melanoma
LOX IMVI melanoma = system: LOX IMVI melanoma
SK-MEL-28 melanoma = system: SK-MEL-28 melanoma
SK-MEL-2 melanoma = system: SK-MEL-2 melanoma
EKVX NSCLC = system: EKVX NSCLC
SN12C renal = system: SN12C renal
UO-31 renal = system: UO-31 renal
TK-10 renal = system: TK-10 renal
ACHN renal = system: ACHN renal
CAKI-1 renal = system: CAKI-1 renal
A498 renal = system: A498 renal
CCRF-CEM leukemia = system: CCRF-CEM leukemia
MOLT-4 leukemia = system: MOLT-4 leukemia

Measured: growth

CO[C@H]1/C=C(/C)CCC[C@H](C)[C@H](O)[C@@H](C)C(=O)C(C)(C)[C@@H](O)CC(=O)O[C@@H]1/C(C)=C/c1csc(C)n1
inactive: HCT-15 colon 16.3% | SNB-19 CNS 31.2% | U251 CNS 15.4% | PC-3 prostate 26.6% | SK-MEL-5 melanoma 20.6% | UACC-62 melanoma 36.8% | LOX IMVI melanoma 14.3% | SK-MEL-28 melanoma 39.6% | EKVX NSCLC 34% | SN12C renal 38.9% | UO-31 renal 21.8% | TK-10 renal 18.8% | ACHN renal 50% | CAKI-1 renal 10.8% | CCRF-CEM leukemia 25.7% | MOLT-4 leukemia 14.6%
active: HT29 colon -4.27% | SNB-75 CNS -32.1% | SK-MEL-2 melanoma -5.73% | A498 renal 2.04%

N#Cc1nc(-c2ccccc2)oc1S(=O)(=O)N1CCOCC1
inactive: HT29 colon 99.5% | SNB-75 CNS 94.4% | SNB-19 CNS 91.7% | U251 CNS 93.7% | PC-3 prostate 100% | SK-MEL-5 melanoma 91.6% | UACC-62 melanoma 91% | LOX IMVI melanoma 68.2% | SK-MEL-28 melanoma 106% | SK-MEL-2 melanoma 90.2% | EKVX NSCLC 106% | SN12C renal 74.1% | UO-31 renal 82.9% | TK-10 renal 94.5% | CAKI-1 renal 66.9% | A498 renal 89.7%
active: HCT-15 colon -15.4% | ACHN renal -97.7% | CCRF-CEM leukemia -20.9% | MOLT-4 leukemia -16%

O=C(CSc1nc(-c2ccccc2)[nH]c1S(=O)(=O)c1ccccc1)NC1CC1
inactive: HCT-15 colon 28.2% | HT29 colon 95.1% | SNB-75 CNS 98.1% | SNB-19 CNS 101% | U251 CNS 20.1% | PC-3 prostate 80.8% | SK-MEL-5 melanoma 35.6% | UACC-62 melanoma 94.6% | LOX IMVI melanoma 44.8% | SK-MEL-28 melanoma 120% | SK-MEL-2 melanoma 102% | EKVX NSCLC 65.1% | SN12C renal 96.5% | UO-31 renal 89.2% | TK-10 renal 87.2% | ACHN renal 104% | CAKI-1 renal 99.2% | A498 renal 72.9% | CCRF-CEM leukemia 93.4% | MOLT-4 leukemia 93.8%

CN(C)CCNc1nc2c3cc(Cl)ccc3nn2c2ccccc12
inactive: HCT-15 colon 41.2% | HT29 colon 21.4% | SNB-75 CNS 83.5% | SNB-19 CNS 41.8% | U251 CNS 49.5% | PC-3 prostate 46.8% | SK-MEL-5 melanoma 56.1% | UACC-62 melanoma 73.6% | LOX IMVI melanoma 25.9% | SK-MEL-28 melanoma 96.3% | SK-MEL-2 melanoma 95.2% | EKVX NSCLC 49.8% | SN12C renal 40.9% | UO-31 renal 28.2% | TK-10 renal 97.8% | ACHN renal 22.7% | CAKI-1 renal 40.4% | CCRF-CEM leukemia 47.1% | MOLT-4 leukemia 15.9%
active: A498 renal -6.05%

CCn1c(=S)sc2c(Nc3ccc(F)cc3)nc(-c3cccnc3)nc21
inactive: HCT-15 colon 88.2% | HT29 colon 41.6% | SNB-75 CNS 13.7% | SNB-19 CNS 78.9% | U251 CNS 34.3% | PC-3 prostate 56% | SK-MEL-5 melanoma 87.7% | UACC-62 melanoma 56.7% | LOX IMVI melanoma 69.5% | SK-MEL-28 melanoma 86.2% | SK-MEL-2 melanoma 63.1% | EKVX NSCLC 80.5% | SN12C renal 84.1% | UO-31 renal 78.5% | TK-10 renal 58.2% | ACHN renal 40.7% | CAKI-1 renal 55.1% | A498 renal 93.7% | CCRF-CEM leukemia 102% | MOLT-4 leukemia 93.7%

Cn1cc(-c2nc(-c3c[nH]c4ccncc34)cs2)c2ccccc21
inactive: SNB-75 CNS 91% | SNB-19 CNS 88.4% | PC-3 prostate 61.5% | SK-MEL-5 melanoma 55.2% | UACC-62 melanoma 94.6% | SK-MEL-2 melanoma 93.1% | EKVX NSCLC 49% | SN12C renal 77.5% | UO-31 renal 57.9% | TK-10 renal 88.3% | ACHN renal 24.7% | CAKI-1 renal 19.8% | A498 renal 85.3% | MOLT-4 leukemia 35.7%
active: HCT-15 colon -21.6% | HT29 colon 0.469% | U251 CNS -43.8% | LOX IMVI melanoma -78% | SK-MEL-28 melanoma -79.8% | CCRF-CEM leukemia 0.202%

N#Cc1c(-c2ccccc2)cc(-c2ccccc2)n(CCCCCC(=O)Nc2ccccc2N)c1=O
inactive: HCT-15 colon 51.7% | HT29 colon 43.7% | SNB-75 CNS 32.2% | SNB-19 CNS 68.2% | U251 CNS 61.2% | PC-3 prostate 43.7% | SK-MEL-5 melanoma 21.2% | UACC-62 melanoma 65.5% | LOX IMVI melanoma 26.2% | SK-MEL-28 melanoma 80.5% | SK-MEL-2 melanoma 89.7% | EKVX NSCLC 50.8% | SN12C renal 59% | UO-31 renal 34.4% | TK-10 renal 72.8% | ACHN renal 73.7% | CAKI-1 renal 29.7% | A498 renal 96.7%
active: CCRF-CEM leukemia 6.3% | MOLT-4 leukemia 9.12%

CC(C)(C)n1cc(-c2ccnc(NCCNS(=O)(=O)c3cccc(F)c3)c2)c(-c2ccccc2)n1
inactive: HCT-15 colon 62.5% | HT29 colon 41.4% | SNB-75 CNS 85.2% | SNB-19 CNS 89.3% | U251 CNS 67.5% | PC-3 prostate 80.3% | SK-MEL-5 melanoma 72.3% | UACC-62 melanoma 81.7% | LOX IMVI melanoma 85.1% | SK-MEL-28 melanoma 102% | SK-MEL-2 melanoma 105% | EKVX NSCLC 70.6% | SN12C renal 90.1% | UO-31 renal 67% | TK-10 renal 105% | ACHN renal 99.5% | CAKI-1 renal 90.4% | A498 renal 27.1% | CCRF-CEM leukemia 93.8% | MOLT-4 leukemia 74.4%

Cc1cccc2c1NC(=O)C2(c1ccc(O)cc1)c1ccc(O)cc1
inactive: HCT-15 colon 49.3% | HT29 colon 79.2% | SNB-75 CNS 23.1% | SNB-19 CNS 102% | U251 CNS 90.1% | PC-3 prostate 38.9% | SK-MEL-5 melanoma 96.5% | UACC-62 melanoma 83.8% | LOX IMVI melanoma 59.2% | SK-MEL-28 melanoma 106% | SK-MEL-2 melanoma 89.2% | EKVX NSCLC 75.7% | SN12C renal 11.2% | UO-31 renal 89.2% | TK-10 renal 28.8% | ACHN renal 78.5% | CAKI-1 renal 94.1% | A498 renal 81.5% | CCRF-CEM leukemia 71.2% | MOLT-4 leukemia 84.2%

Cc1ccc(Cl)cc1Nc1nc(C(F)(F)F)ccc1C(=O)N/N=C/c1cccnc1
inactive: HCT-15 colon 19.2% | HT29 colon 34.6% | SNB-75 CNS 52% | SNB-19 CNS 36.8% | PC-3 prostate 32.4% | UACC-62 melanoma 27.6% | LOX IMVI melanoma 18.6% | SK-MEL-28 melanoma 39.9% | EKVX NSCLC 12.7% | SN12C renal 36.4% | UO-31 renal 15% | TK-10 renal 24.3% | ACHN renal 10.2% | CAKI-1 renal 14.3% | A498 renal 34% | CCRF-CEM leukemia 10.6%
active: U251 CNS 2.89% | SK-MEL-5 melanoma -16.4% | SK-MEL-2 melanoma -5.85% | MOLT-4 leukemia 3.8%

O=S(=O)(NCCNc1cc(-c2c(-c3cccc(O)c3)nc3sccn23)ccn1)c1ccc(C(F)(F)F)cc1
inactive: HCT-15 colon 25.2% | HT29 colon 32.6% | SNB-75 CNS 38.3% | SNB-19 CNS 54.8% | U251 CNS 34.8% | PC-3 prostate 31.4% | UACC-62 melanoma 40.1% | LOX IMVI melanoma 37.8% | SK-MEL-28 melanoma 55.7% | SK-MEL-2 melanoma 43.9% | EKVX NSCLC 35.7% | SN12C renal 35.6% | TK-10 renal 67.9% | ACHN renal 33.2% | CAKI-1 renal 29.3% | A498 renal 40.2% | CCRF-CEM leukemia 25.4%
active: SK-MEL-5 melanoma -2.62% | UO-31 renal -71.8% | MOLT-4 leukemia 9.21%

COC(=O)c1c2c(c(C)[n+]([O-])c1C)C(=O)C(NCc1ccc(Cl)cc1)=CC2=O
active: HT29 colon 9.34% | UACC-62 melanoma 6.15%
inactive: HCT-15 colon 39.6% | SNB-75 CNS 131% | SNB-19 CNS 84.4% | U251 CNS 57.2% | PC-3 prostate 33.5% | SK-MEL-5 melanoma 29.9% | LOX IMVI melanoma 45.8% | SK-MEL-28 melanoma 95.7% | SK-MEL-2 melanoma 83.4% | EKVX NSCLC 70.9% | SN12C renal 38% | UO-31 renal 79% | TK-10 renal 111% | ACHN renal 67.5% | CAKI-1 renal 76.3% | A498 renal 88.2% | CCRF-CEM leukemia 58% | MOLT-4 leukemia 72.8%

O=C(NNC(=O)c1ccc(-n2cc(-c3ccccc3)nn2)cc1)Nc1ccccc1
inactive: HCT-15 colon 103% | HT29 colon 118% | SNB-75 CNS 97.2% | SNB-19 CNS 90.1% | U251 CNS 96.5% | PC-3 prostate 99.8% | SK-MEL-5 melanoma 100% | UACC-62 melanoma 97.9% | LOX IMVI melanoma 97.1% | SK-MEL-28 melanoma 109% | SK-MEL-2 melanoma 110% | EKVX NSCLC 108% | SN12C renal 97.7% | UO-31 renal 92.2% | TK-10 renal 109% | ACHN renal 101% | CAKI-1 renal 91.8% | A498 renal 105% | CCRF-CEM leukemia 102% | MOLT-4 leukemia 107%

C=CCn1c(SCC(=O)Nc2ccc(C(=O)/C=C/c3cc4cc(OC)ccc4nc3Cl)cc2)nnc1-c1ccc(Br)cc1
inactive: HCT-15 colon 84.2% | HT29 colon 73.8% | SNB-75 CNS 74.8% | SNB-19 CNS 78.4% | U251 CNS 82.5% | PC-3 prostate 68.2% | SK-MEL-5 melanoma 82.9% | UACC-62 melanoma 72.9% | LOX IMVI melanoma 82.6% | SK-MEL-28 melanoma 99.9% | SK-MEL-2 melanoma 79.2% | EKVX NSCLC 87.4% | SN12C renal 81.5% | UO-31 renal 65.3% | TK-10 renal 93.5% | ACHN renal 92.1% | CAKI-1 renal 76.1% | A498 renal 89.5% | CCRF-CEM leukemia 58.5% | MOLT-4 leukemia 68.5%

CC(=O)N1N=C(c2ccc(Nc3nc(Nc4ccc(Cl)cc4)nc(Nc4ccc(Cl)cc4)n3)cc2)CC1c1ccco1 (stereo not given)
inactive: HCT-15 colon 85.7% | HT29 colon 97.8% | SNB-75 CNS 112% | SNB-19 CNS 101% | U251 CNS 81.7% | PC-3 prostate 87.6% | SK-MEL-5 melanoma 75.9% | UACC-62 melanoma 89.9% | LOX IMVI melanoma 95.7% | SK-MEL-28 melanoma 111% | SK-MEL-2 melanoma 77.7% | EKVX NSCLC 97% | SN12C renal 90.3% | UO-31 renal 85.6% | TK-10 renal 110% | ACHN renal 98.8% | CAKI-1 renal 86.8% | A498 renal 107% | CCRF-CEM leukemia 92.4% | MOLT-4 leukemia 66%
